Assay outcomes: PubChem, several laboratories
A selection: hits, their analogues and other compounds. The true share with any hit is near 1.7%.
Sa RN4220 lethal: kills Staphylococcus aureus RN4220; S. aureus RN4220 growth, OD600, 16 h; inhibition, % (concentration not given with the values); 330,000 tested, 0.33% active; in the data active = inhibition above about 85%
CCHFV vOTU inh: CCHFV vOTU protease inhibition | Pep-AMC fluorescence | inhibition, % at 11.5 µM | 370,000 tested, 0.55% active | AID 651958; in the data active = inhibition above about 30%
PfHsp40 rescue: restores yeast growth despite PfHsp40 toxicity. S. cerevisiae expressing PfHsp40, growth rescue, ATP luminescence. growth rescue, % at 12.5 µM. 340,000 tested, 0.68% active. AID 504582; in the data active = growth rescue above about 28%, passing the limit was not always enough; inconclusive = no clear call, values can overlap the other calls;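 note: yeast W303a lacking pdr1 and pdr3 grown in galactose medium; growth measured after three days at 30 °C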
Mtb hypoxia inh: Mtb hypoxia fluorescent reporter inhibition. M. tuberculosis hypoxia-regulated fluorescent reporter, fluorescence. fluorescence inhibition, % (no concentration beside the values). 300,000 tested, 0.1% active. AID 1159583; in the data active = fluorescence inhibition mostly above about 23%, no sharp cut-off; inactive = mostly below about 17%
ugtP null kill: compounds lethal to S. aureus RN4220 ugtP deletion mutant; OD600 growth, 16 h; growth inhibition, % (test concentration not listed); 330,000 tested, 0.54% active; AID 1259309; in the data active = growth inhibition above about 68%
BH1578 lux ind: inducers of Vibrio cholerae quorum light production without autoinducers; V. cholerae BH1578 lux reporter, luminescence, 6 h; activation, % at 18.7 µM; 350,000 tested, 0.16% active; AID 588436; in the data active = activation mostly above about 9.7%, no sharp cut-off; inconclusive = no clear call, values can overlap the other calls; inactive = mostly below about 3.7%
Hits are given with their value; 0 = inactive; ? = inconclusive; - = no result shown; ! = not active in a repeat.

SMILES	Sa RN4220 lethal	CCHFV vOTU inh	PfHsp40 rescue	Mtb hypoxia inh	ugtP null kill	BH1578 lux ind
Nc1c(Cl)cc(-c2[nH]c3cc(C(=O)NCCO)ccc3c(=O)c2O)cc1Cl	0	0	43	0	0	0
CC(C)C1COCCS(=O)(=O)N1Cc1cccc(Cl)c1 (stereo not given)	0	-	-	0	0	-
CCOC(=O)c1oc2ccc(Br)cc2c1NC(=O)CN1CCN(C)CC1	0	0	0	-	91	0
Fc1ccc(CSc2ncnc3sc4c(c23)CCCC4)cc1	0	0	0	0	83	0
NNC(=O)CN1CCN(c2ncc(C(F)(F)F)cc2Cl)CC1	0	0	0	0	0	0
CON/C=C(\C=Nc1ccccc1)c1ncc(C(F)(F)F)cc1Cl	0	0	0	0	95.9	0
COc1ccc(C(=O)/C=C2/C(=O)Nc3ccccc32)cc1	97	0	0	0	99	0
COC(=O)C1=C(c2ccc(OC)c(OC)c2)CC2CCC1N2C(=O)NCCOc1ccccc1 (stereo not given)	0	-	-	0	0	-
O=C(N/N=C/c1cc(Br)c(O)c(Br)c1O)c1ccc2c(c1)OCCO2	-	0	152.1	-	-	0
COCCCNC(=S)NN=Cc1cccc(OC)c1O	0	-	-	0	0	-
Cc1ccc(-n2c(-c3ccc(Br)cc3)c[n+]3c2CCc2ccc4cccnc4c2-3)cc1	99	0	0	-	0	0
FC(F)(F)c1cc(CCN2C(=S)NCC2Cc2ccccc2)cc(C(F)(F)F)c1 (stereo not given)	0	-	-	0	0	-
Fc1ccccc1-c1nc(-c2ccc(Cl)cc2)no1	0	0	0	0	0	0
O=C1c2ccccc2CCc2ccccc21	0	0	0	0	0	0
O=C(Nc1cccc(NC(=O)c2ccccc2)n1)c1ccccc1	96	0	0	0	0	0
CCC1Oc2ccccc2N(CC(=O)NC2CCCCC2)C1=O (stereo not given)	0	0	0	0	101	0
COc1ccccc1C(=O)NC(CCSC)C(=O)NNC(=O)c1ccccc1O (stereo not given)	0	0	98	0	0	0
N=C1N(N=Cc2ccccc2)C(=Nc2ccccc2)C(=S)N1c1ccccc1	0	-	-	0	0	-
CC(=NNC(=S)Nc1ccccc1Cl)c1ccccn1	-	0	200	-	-	0
CCCC1OC(c2cc3c(cc2Cl)OCO3)OCC1CC (stereo not given)	0	0	0	0	85.1	0
COc1ccc(CNC(=S)NC2CCCC2)cc1	0	0	0	0	0	0
CN1CC2C3C(=O)N(Cc4ccccc4)C(=O)C3[C@](C)(C1=O)N2C(=O)c1ccccc1 (stereo not given in full)	0	-	-	0	0	-
COc1cc(C(=O)O)c2c(c1C)OC(=O)c1c(C)cc(O)c(C=O)c1O2	0	0	86	-	0	0
CCC1(CC)Cc2ccccc2-c2nc(-c3ccccc3)oc(=O)c21	0	-	0	-	0	32
CCC(=NNC(=O)c1ccc(CN(C)S(=O)(=O)c2ccc(C)cc2)cc1)c1ccc(OC(F)F)cc1	0	-	-	0	0	-
SMILES	Sa RN4220 lethal	CCHFV vOTU inh	PfHsp40 rescue	Mtb hypoxia inh	ugtP null kill	BH1578 lux ind
CSc1nc2cc(Oc3cccc(Cl)c3Cl)c(Cl)cc2[nH]1	99.8	0	?	0	97.2	0
N#Cc1nc(-c2ccc(Cl)cc2)oc1NCCc1ccccn1	0	0	67	0	0	0
C=CCN1c2ccccc2[C@]23CC(C(=O)OC)N(C(=O)c4cccs4)C2=NC(C(=O)OC)=C(C(=O)OC)C13 (stereo not given in full)	0	-	-	0	0	-
O=C(C[n+]1cc(Br)cc2ccccc21)c1ccccc1	0	0	49	0	0	0
COC(=O)c1ccccc1NC1=C/C(=N\S(=O)(=O)c2cccs2)c2ccccc2C1=O	0	0	0	0	0	0
CCCCn1c(O)c(/C=C/C=C/C=Nc2ccccc2)sc1=S	0	0	42	0	0	-
Cc1ccc(C(=O)N2C(=O)C(c3ccccc3)Oc3ccccc32)cc1 (stereo not given)	0	0	110	0	0	0
N#Cc1ccc(COc2cccnc2[N+](=O)[O-])cc1	0	0	0	0	0	0
C[C@H]1C[C@@H](C)C(=O)[C@@H]([C@H](O)CC2CC(=O)NC(=O)C2)C1	0	0	0	-	0	0
C#CCNC(=O)C1=CC(c2ccccc2)CC(OCc2ccc(CO)cc2)O1 (stereo not given)	0	-	-	0	0	-
O=C(COC(=O)c1ccc([N+](=O)[O-])o1)Nc1ccc(F)cc1	0	0	0	35	0	0
O=C(CSc1nnc2n1CCCN2)c1ccc([N+](=O)[O-])cc1	0	0	0	0	0	0
CCOc1ncccc1C(=O)Nc1cc2c(cc1Br)OCCO2	0	0	0	36	0	0
O=[N+]([O-])c1ccc(-c2nc(Cl)c3c(n2)CCCC3)o1	-	0	-	-	-	29.9
COc1ccc(NS(=O)(=O)c2ccc3c(c2)Cc2ccccc2-3)cn1	0	0	28	0	0	0
Cc1ccc([N+](=O)[O-])cc1-c1ccc(C=NNC(=O)c2cc3c(ccc4ccccc43)o2)o1	0	-	-	0	0	-
O=C(Nc1ccc2c(c1)OCO2)OC1CC2CCCC(=O)N3CCC(C1)C23 (stereo not given)	0	-	-	0	0	-
Cc1cc(C=C2C(=O)NC(=O)NC2=O)c(C)n1-c1ccc2c(c1)OCO2	0	0	0	0	0	0
COc1ccc(OC)c(C=NNC(=O)CCCC(=O)Nc2cccc(Br)c2)c1	0	-	-	0	0	-
S=C(NCCc1ccccc1)Nc1ncccn1	0	0	0	0	0	0
Cc1ccc(Oc2ccc(Cl)cc2N)cc1	0	0	0	0	0	0
CNCC(CC1CCCCC1)NCC(CC(C)C)NCCc1cccc(C(F)(F)F)c1 (stereo not given)	89	-	-	-	0	-
Cc1cccc(C2(c3cccc(C)c3)CC2C(=O)Nc2ccc([N+](=O)[O-])cc2O)c1 (stereo not given)	100	0	0	0	100	0
COc1ccc(-c2nc(-c3ccccc3)c(-c3cc([N+](=O)[O-])ccc3C)[nH]2)cc1O	0	0	0	0	0	0
CN1/C(=C\C(=O)COC(=O)c2ccc([N+](=O)[O-])o2)C(C)(C)c2ccccc21	0	0	36	0	0	0
SMILES	Sa RN4220 lethal	CCHFV vOTU inh	PfHsp40 rescue	Mtb hypoxia inh	ugtP null kill	BH1578 lux ind
CCOC(=O)c1c2c(n(-c3ccc(OC)cc3)c1C)C(=O)C(=O)c1ccccc1-2	-	-	85.3	-	-	0
CN(CC(=O)Nc1ccc(OC(F)(F)F)cc1)C(=O)c1ccc(N2CCCC2=O)cc1	0	0	0	29.6	0	0
CC1(C)OC2OC(C(O)CON3C(=O)c4ccccc4C3=O)C(O)C2O1 (stereo not given)	0	-	-	0	0	-
Oc1c(Cl)cc(Cl)cc1/C=N/NC(=S)NC1CC2C=CC1C2 (stereo not given)	-	0	132.5	-	-	0
Cc1cccnc1NC(=S)NCCc1ccccc1	0	0	60	0	0	0
NC(=Nc1nc(-c2ccccn2)cc2ccccc12)c1ccccn1	-	0	163	-	-	0
COc1cccc(CN2CCN(Cc3ccccc3C(F)(F)F)CC2)c1	0	0	0	0	0	0
CN(CC(=O)Nc1ccccc1Br)C(=O)c1ccccc1Sc1ccccc1C#N	0	0	0	25	0	0
C(/C=C/c1ccco1)=NN1CCN(c2ccccc2)CC1	0	-	-	-	0	-
